What was measured:
[1] = target: Serine/threonine-protein kinase 26 (Homo sapiens) (UniProt Q9P289); settings: at 1 µM;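 further: mean inhibition of MST4 kinase activity, reported from the GSK PKIS inhibitor-set screening panel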
[2] = target: Serine/threonine-protein kinase PAK 1 (Homo sapiens) (UniProt Q13153); settings: at 0.1 µM
[3] = target: Serine/threonine-protein kinase PAK 1 (Homo sapiens) (UniProt Q13153); settings: at 1 µM
[4] = target: Serine/threonine-protein kinase PAK 2 (Homo sapiens) (UniProt Q13177); settings: at 0.1 µM
[5] = target: Serine/threonine-protein kinase PAK 2 (Homo sapiens) (UniProt Q13177); settings: at 1 µM
[6] = target: Serine/threonine-protein kinase PAK 3 (Homo sapiens) (UniProt O75914); settings: at 0.1 µM
[7] = target: Serine/threonine-protein kinase PAK 3 (Homo sapiens) (UniProt O75914); settings: at 1 µM
[8] = target: Serine/threonine-protein kinase PAK 5 (Homo sapiens) (UniProt Q9P286); settings: at 1 µM
[9] = target: Serine/threonine-protein kinase PAK 6 (Homo sapiens) (UniProt Q9NQU5); settings: at 0.1 µM
[10] = tested on: Tyrosine-protein kinase ABL1 (Homo sapiens), P00519 [E255K]; settings: at 0.1 µM
[11] = tested on: Tyrosine-protein kinase ABL1 (Homo sapiens), P00519 [E255K]; settings: at 1 µM
[12] = tested on: Tyrosine-protein kinase ABL1 (Homo sapiens), P00519 [H396P]; settings: at 0.1 µM
[13] = tested on: Tyrosine-protein kinase ABL1 (Homo sapiens), P00519 [H396P]; settings: at 1 µM
[14] = tested on: Tyrosine-protein kinase ABL1 (Homo sapiens), P00519 [M351T]; settings: at 0.1 µM
[15] = tested on: Tyrosine-protein kinase ABL1 (Homo sapiens), P00519 [M351T]; settings: at 1 µM
[16] = tested on: Tyrosine-protein kinase ABL1 (Homo sapiens), P00519 [Q252H]; settings: at 0.1 µM
[17] = tested on: Tyrosine-protein kinase ABL1 (Homo sapiens), P00519 [Q252H]; settings: at 1 µM
[18] = tested on: Tyrosine-protein kinase ABL1 (Homo sapiens), P00519 [T315I]; settings: at 0.1 µM
[19] = target: Serine/threonine-protein kinase PAK 5 (Homo sapiens) (UniProt Q9P286); settings: at 0.1 µM
[20] = target: Serine/threonine-protein kinase PAK 6 (Homo sapiens) (UniProt Q9NQU5); settings: at 1 µM

Chain of Serine/threonine-protein kinase PAK 6 (Homo sapiens) (Q9NQU5 whole entry, looked up): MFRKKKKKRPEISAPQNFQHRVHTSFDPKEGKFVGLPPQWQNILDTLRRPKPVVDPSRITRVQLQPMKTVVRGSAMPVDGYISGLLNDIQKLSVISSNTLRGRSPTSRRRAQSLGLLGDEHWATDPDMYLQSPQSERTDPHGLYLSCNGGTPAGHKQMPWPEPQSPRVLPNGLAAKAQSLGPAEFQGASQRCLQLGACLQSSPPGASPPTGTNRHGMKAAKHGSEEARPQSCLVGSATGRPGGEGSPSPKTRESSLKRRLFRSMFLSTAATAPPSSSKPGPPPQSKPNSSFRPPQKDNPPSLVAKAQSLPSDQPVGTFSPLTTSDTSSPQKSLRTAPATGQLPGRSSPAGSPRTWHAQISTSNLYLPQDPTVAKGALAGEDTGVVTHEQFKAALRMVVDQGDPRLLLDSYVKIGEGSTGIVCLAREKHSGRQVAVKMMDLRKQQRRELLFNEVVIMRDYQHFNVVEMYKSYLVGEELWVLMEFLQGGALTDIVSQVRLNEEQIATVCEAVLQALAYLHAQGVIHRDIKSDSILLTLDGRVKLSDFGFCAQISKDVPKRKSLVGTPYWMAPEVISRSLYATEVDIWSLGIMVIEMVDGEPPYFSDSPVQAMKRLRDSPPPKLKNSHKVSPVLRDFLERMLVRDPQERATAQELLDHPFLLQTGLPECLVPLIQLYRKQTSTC
Chain of Serine/threonine-protein kinase PAK 1 (Homo sapiens) (Q13153 whole entry): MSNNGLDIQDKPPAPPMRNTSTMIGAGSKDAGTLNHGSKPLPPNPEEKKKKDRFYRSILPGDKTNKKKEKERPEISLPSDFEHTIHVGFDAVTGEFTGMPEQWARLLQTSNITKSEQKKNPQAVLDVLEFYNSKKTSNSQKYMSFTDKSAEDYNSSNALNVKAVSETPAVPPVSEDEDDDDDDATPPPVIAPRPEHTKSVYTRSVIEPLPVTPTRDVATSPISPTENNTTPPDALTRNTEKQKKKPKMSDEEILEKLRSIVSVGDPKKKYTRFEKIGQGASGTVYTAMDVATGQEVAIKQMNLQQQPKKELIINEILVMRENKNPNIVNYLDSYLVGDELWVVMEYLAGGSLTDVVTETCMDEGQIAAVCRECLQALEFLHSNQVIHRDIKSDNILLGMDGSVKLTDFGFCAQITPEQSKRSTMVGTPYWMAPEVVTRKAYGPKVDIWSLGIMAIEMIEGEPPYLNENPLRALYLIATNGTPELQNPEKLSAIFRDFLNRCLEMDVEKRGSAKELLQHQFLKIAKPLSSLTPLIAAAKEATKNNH
Chain of Serine/threonine-protein kinase 26 (Homo sapiens) (Q9P289 2-416 limits assumed): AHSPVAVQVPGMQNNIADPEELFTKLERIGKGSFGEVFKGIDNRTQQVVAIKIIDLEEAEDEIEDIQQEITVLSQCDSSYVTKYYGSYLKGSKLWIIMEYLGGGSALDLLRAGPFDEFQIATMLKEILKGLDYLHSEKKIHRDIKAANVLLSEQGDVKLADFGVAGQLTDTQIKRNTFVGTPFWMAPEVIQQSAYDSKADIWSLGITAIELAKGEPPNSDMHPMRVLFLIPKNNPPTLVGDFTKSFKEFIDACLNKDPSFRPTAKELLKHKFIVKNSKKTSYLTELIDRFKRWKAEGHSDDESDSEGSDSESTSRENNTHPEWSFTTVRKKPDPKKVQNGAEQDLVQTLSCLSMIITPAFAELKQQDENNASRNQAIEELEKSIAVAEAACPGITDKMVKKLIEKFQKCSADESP
Chain of Serine/threonine-protein kinase PAK 5 (Homo sapiens) (Q9P286 whole entry, looked up): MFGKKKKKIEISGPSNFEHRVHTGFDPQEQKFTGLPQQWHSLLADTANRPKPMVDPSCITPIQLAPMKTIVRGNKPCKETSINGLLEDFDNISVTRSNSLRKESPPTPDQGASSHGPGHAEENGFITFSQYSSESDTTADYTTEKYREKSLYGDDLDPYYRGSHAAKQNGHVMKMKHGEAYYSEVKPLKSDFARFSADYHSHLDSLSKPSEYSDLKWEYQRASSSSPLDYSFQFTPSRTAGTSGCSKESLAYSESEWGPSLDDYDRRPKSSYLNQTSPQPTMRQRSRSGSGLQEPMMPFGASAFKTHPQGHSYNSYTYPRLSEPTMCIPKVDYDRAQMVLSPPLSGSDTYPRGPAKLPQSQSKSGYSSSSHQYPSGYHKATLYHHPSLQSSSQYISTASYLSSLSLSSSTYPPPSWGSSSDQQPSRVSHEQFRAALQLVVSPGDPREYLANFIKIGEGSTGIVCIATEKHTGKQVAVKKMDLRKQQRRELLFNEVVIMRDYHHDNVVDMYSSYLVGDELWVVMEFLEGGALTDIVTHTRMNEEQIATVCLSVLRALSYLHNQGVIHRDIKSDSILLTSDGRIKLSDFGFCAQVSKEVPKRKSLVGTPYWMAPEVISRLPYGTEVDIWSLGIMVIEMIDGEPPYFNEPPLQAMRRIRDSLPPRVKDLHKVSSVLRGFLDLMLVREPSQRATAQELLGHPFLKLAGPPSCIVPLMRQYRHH
Chain of Serine/threonine-protein kinase PAK 3 (Homo sapiens) (O75914 whole entry, looked up): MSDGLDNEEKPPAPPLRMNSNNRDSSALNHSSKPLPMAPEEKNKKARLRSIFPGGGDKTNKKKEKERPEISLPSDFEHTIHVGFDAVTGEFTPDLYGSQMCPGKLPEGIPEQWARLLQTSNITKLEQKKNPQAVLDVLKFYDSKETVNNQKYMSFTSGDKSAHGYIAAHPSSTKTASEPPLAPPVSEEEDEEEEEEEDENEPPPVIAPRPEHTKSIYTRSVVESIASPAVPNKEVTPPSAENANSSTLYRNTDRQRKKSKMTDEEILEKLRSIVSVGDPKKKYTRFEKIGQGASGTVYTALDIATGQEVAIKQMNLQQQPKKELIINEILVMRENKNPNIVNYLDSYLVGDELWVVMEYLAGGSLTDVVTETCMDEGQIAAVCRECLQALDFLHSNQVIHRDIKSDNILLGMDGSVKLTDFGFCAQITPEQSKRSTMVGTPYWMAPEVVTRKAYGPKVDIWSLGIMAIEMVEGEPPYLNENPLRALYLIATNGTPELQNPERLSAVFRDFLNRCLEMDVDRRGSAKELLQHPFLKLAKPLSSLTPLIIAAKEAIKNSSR
Chain of Serine/threonine-protein kinase PAK 2 (Homo sapiens) (Q13177 whole entry): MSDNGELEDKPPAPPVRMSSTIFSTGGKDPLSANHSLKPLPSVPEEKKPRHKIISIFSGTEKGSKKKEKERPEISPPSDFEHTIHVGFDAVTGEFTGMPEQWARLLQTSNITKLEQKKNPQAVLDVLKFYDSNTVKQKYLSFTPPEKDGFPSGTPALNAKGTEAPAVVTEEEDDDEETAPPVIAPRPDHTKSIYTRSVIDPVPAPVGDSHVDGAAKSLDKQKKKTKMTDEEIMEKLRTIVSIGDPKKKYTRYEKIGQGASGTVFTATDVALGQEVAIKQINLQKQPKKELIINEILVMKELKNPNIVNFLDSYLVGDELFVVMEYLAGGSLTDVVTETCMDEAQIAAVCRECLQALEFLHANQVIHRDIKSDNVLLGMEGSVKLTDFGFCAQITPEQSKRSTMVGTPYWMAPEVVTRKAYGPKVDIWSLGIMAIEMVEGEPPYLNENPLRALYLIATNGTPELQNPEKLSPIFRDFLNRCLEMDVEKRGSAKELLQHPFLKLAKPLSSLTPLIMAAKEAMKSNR

Structure (SMILES)	inhibition [1] [%]	inhibition [2] [%]	inhibition [3] [%]	inhibition [4] [%]	inhibition [5] [%]	inhibition [6] [%]	inhibition [7] [%]	inhibition [8] [%]	inhibition [9] [%]	inhibition [10] [%]	inhibition [11] [%]	inhibition [12] [%]	inhibition [13] [%]	inhibition [14] [%]	inhibition [15] [%]	inhibition [16] [%]	inhibition [17] [%]	inhibition [18] [%]	inhibition [19] [%]	inhibition [20] [%]
Nc1nc(-c2ccc3c(c2)C(=Cc2cc(Br)c(O)c(Br)c2)C(=O)N3)cs1	15.5	2.87	-1.51	-2.22	-1.94	-4.94	-1.99	-3.15	-5.26	-0.02	6.46	0.77	4.36	-0.05	4.99	2.23	6.93	-0.15		
COc1cc2ncn(-c3cc(OCc4ccccc4C(F)(F)F)c(C(N)=O)s3)c2cc1OC		3.79	7.26	1.94	1.77	5.55	5.02	2.59	-0.96	0.92	13.5	5.99	23	3.68	19.2	5.63	21.9	3.84	1.8	-0.46
CN1CCC(C(=O)Nc2n[nH]c3nnc(-c4ccccc4)cc23)CC1	1.63	10.6	7.32	1.19	2.25	5.86	6.46	6.52		1.81	6.11	4.23	4.8	2.25	1.61	3.6	3.36	3.4	3.31	-6.17
CC(=O)Nc1cccc(C#Cc2cncnc2Nc2ccc(OCc3cccc(F)c3)c(Cl)c2)n1	2.51	1.24	0.67	-0.89	-0.09	-0.61	-0.35	9.12	10.8	-0.61	-0.48	0.09	1.6	1.08	3.88	0.29	3.02	0.4	4.91	0.8
CC1=C(C(=O)Nc2ccc3[nH]ncc3c2)C(c2ccc(F)cc2)NC(=O)N1 (stereo not drawn)	-0.49	4.25	9.83	-0.87	-0.03	2.64	1.55	5.58	2.39	-0.56	4.16	1.62	1.78	1.52	3.88	2.07	3.37	0.1	-0.45	-1.9
COc1ccc(-c2coc3ncnc(N)c23)cc1	1.26	8.03	7.01	1.73	1.44	4.88	4.26	-5.35	-2.56	3.51	9.75	5.34	11.3	3.43	8.4	5.31	9.48	1.41		-1.23
CCn1c(-c2nonc2N)nc2cnc(Oc3cccc(NC(=O)c4ccc(OCCN5CCOCC5)cc4)c3)cc21	2.57	3.65	5.84	-0.41	0.34	-3.22	2.69	-0.29	-6.86	3.79	3.89	4.58	4.2	2.23	2.73	4.73	3.88	4.38	1.02	-8.77
Nc1ncnc2occ(-c3ccc(NC(=O)Nc4cc(C(F)(F)F)cc(C(F)(F)F)c4)cc3)c12		4.71	3.65	2.1	0.99	2.26	3.84	4.07	1.06	3.79	25.5	18.5	68.1	48.5	80.9	45	75.5	42.5	1.39	7.94
COc1cc2ncn(-c3cc(OCc4ccccc4Cl)c(C(N)=O)s3)c2cc1OC	-3.28	3.48	1.43	-1.4	-1.31	-3.29	1.37	0.31	-7.38	1.52	21.7	6.52	31.1	4.21	32.3	5.23	28.2	3.9	-3.38	-7.5
NS(=O)(=O)c1ccc(N/N=C2\C(=O)Nc3ccc(C(=O)NCCc4c[nH]cn4)cc32)cc1	6.15	3.1	7.85	1.34	3.15	4.63	6.49	3.33	10.1	5.1	6.98	3.97	11.2	4.18	9.6	5.47	8.73	3.68	2.86	3.67
COc1cc2ncn(-c3cc(O[C@H](C)c4ccccc4Cl)c(C(N)=O)s3)c2cc1OC		6.45	4.82	0.59	0.45	4.18	6.53	3.97	0.91	3.23	28.1	10.7	49.4	9.46	48.3	9.97	43.2	11.2	7.14	11.9
O=C1NC(=O)C(N2CCc3ccccc32)=C1c1ccc(Cl)cc1	-1.05	8.65	7.01	2.34	1.81	5.1	5.8	-2.87	2.3	4.83	4.21	6.7	2.97	3.31	3.23	6.26	3.84	2.02	0.62	-5.45
[O-][S+]1CCN(Cc2ccc(-c3ccc4ncnc(Nc5ccc(OCc6ccccc6)c(F)c5)c4c3)o2)CC1	5.46	1.29	5.06	0.28	-0.13	1.32	1.96	-2.2	2.21	1.66	2.97	2.03	0.51	2.17	0.04	1.58	0.89	1.21	-1.94	-0.59
